Screens: PubChem, National Center for Advancing Translational Sciences (NCATS)
3T3 cytotox: kills NIH 3T3 cells; AID 1345082; Potency, µM (series often up to 96.7 µM), most hits filed as inhibitors; NIH 3T3 viability, CellTiter-Glo ATP luminescence, 48-72 h; 94,000 tested, 4.3% active; note: nearly all actives have a fitted effect of over 55% in size
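Cytotoxicity is measured as loss of cellular ATP: NIH 3T3 cells (400/well) are exposed to compound for 48 or 72 hr at 37 °C, then CellTiter-Glo luminescence is imaged after 10 min at room temperature.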
HEK cytotox: kills HEK 293 cells. HEK 293 viability, ATP luminescence (CellTiter-Glo), 48-72 h. Potency, µM (titrated, usually from 115 µM), most hits filed as inhibitors. 94,000 tested, 6.6% active. AID 1345083; note: nearly all actives have a fitted effect of over 60% in size
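Luminescence from cellular ATP, measured with CellTiter-Glo, indicates HEK 293 viability. Cells plated at 250 cells/well are treated with compound for 48 or 72 hr at 37 degree Celsius before reagent addition.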
GPT2 inh: inhibitors of human GPT2 alanine aminotransferase. Q8TD30. Recombinant GPT2, coupled pyruvate oxidase/HRP Amplex Red fluorescence. Potency, µM (doses to about 57.7 µM), hits mostly inhibitors. 100,000 tested, 0.25% active; note: nearly all actives have a fitted effect of over 60% in size
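GPT2 10ng/uL, a-KG 250uM, L-Ala 2mM, HEPES pH7.5 + 0.0001% Tween; 30 min RT. Then Amplex mix (PO/HRP/ThPP), 30 min RT dark, fluorescence. AOA 50uM used as positive control.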
FLuc inh: inhibitors of firefly (Photinus pyralis) luciferase; P08659; purified P. pyralis luciferase, luminescence, biochemical; Potency, µM (titrated, usually from 115 µM), most hits filed as inhibitors; 76,000 tested, 2.5% active; AID 1347043; note: nearly all actives have a fitted effect of over 65% in size
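Luminescence read by CCD imaging after purified firefly luciferase (10nM final) was added to substrate buffer holding 10uM D-luciferin and 10uM ATP, pH 7.5, pre-dosed with compound.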
NPR1 antag: human Npr1 receptor antagonism; HEK293 hNpr1 GloSensor cGMP, ANP-stimulated luminescence; Potency, µM (titrated, usually from 46.3 µM), actives largely listed as inhibitors; 76,000 tested, 1.6% active; calls by dose curve; note: nearly all actives have a fitted effect of over 60% in size
Target sequence (P16066 whole entry, looked up): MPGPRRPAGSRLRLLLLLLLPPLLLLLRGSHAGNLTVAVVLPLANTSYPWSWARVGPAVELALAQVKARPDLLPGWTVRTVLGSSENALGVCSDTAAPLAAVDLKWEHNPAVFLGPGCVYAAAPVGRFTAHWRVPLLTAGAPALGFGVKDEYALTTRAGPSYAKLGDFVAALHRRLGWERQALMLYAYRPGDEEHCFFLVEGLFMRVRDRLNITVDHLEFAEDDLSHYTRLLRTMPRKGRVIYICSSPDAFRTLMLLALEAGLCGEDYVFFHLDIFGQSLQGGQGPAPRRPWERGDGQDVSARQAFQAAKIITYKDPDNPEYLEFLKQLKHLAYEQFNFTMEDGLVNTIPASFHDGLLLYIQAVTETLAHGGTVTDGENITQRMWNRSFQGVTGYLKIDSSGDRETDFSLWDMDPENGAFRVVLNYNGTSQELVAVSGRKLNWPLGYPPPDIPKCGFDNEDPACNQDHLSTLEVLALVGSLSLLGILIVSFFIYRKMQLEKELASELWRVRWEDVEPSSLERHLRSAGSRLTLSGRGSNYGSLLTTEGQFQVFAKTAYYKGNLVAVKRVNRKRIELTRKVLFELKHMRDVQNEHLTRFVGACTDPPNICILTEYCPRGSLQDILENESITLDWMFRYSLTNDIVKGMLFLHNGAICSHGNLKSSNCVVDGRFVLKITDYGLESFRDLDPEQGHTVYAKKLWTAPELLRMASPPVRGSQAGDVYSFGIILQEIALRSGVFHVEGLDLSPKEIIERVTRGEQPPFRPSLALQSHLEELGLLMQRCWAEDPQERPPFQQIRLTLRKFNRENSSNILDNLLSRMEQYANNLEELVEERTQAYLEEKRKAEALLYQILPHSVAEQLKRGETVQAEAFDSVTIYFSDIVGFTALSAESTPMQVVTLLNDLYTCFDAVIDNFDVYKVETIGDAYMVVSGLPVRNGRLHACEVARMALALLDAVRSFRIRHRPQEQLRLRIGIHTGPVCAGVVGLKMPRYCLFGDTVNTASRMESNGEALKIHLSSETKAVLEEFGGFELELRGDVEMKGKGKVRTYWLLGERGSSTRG
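Compound pre-incubated 30 min at room temperature on GloSensor-loaded HEK293 cells stably carrying hNpr1 and the pGS-40F cGMP biosensor. Stimulation uses hNppA at 0.1 nM final; luminescence is taken at baseline and 20 min post-agonist.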
Numbers stand for hits; . = inactive; ? = inconclusive; / = no result given. The list is not random: actives were taken first. Their share in the collection is about 10%. Unless noted, calls come from the whole dose curve; as a rule, active = well fitted curve in the direction sought with a large enough effect; inconclusive = small, poorly fitted or top-dose-only effect, or another doubt; inactive = no such curve, though single readings can be large; an effect the other way counts as inactive or inconclusive.

SMILES	3T3 cytotox	HEK cytotox	GPT2 inh	FLuc inh	NPR1 antag
COc1ccc(NC(=O)C2(C)CN(C)Cc3ccc(NCc4ccccc4)nc32)cc1 (stereo not given)	45µM	?	.	.	.
Cc1cccc(CN(C(=O)c2ccco2)c2ccc(CC(=O)NC(C)C)cc2)c1	.	?	.	.	.
Cn1ccnc1CN1CCOc2cc([S+](=O)([O-])Nc3ccccc3)ccc2C1	.	112µM	.	.	.
O=c1c2c(nc3cc(-c4ccccc4)[nH]n13)CCN(S(=O)(=O)c1ccccc1Cl)C2	?	?	.	.	.
COc1ccc(CCNC(=O)c2cc3n(n2)CC(c2ccc4c(c2)OCO4)OC3)cc1OC (stereo not given)	?	?	.	.	?
COCc1noc([C@@H]2CN(C(=O)CC3CCCC3)C[C@H]2CO)n1	.	.	.	.	.
CC(=O)N1CC(N2C(=O)c3c(c(C)nn3-c3ccccc3)C2C2CC2)C1 (stereo not given)	?	.	/	/	/
O=C(NCCc1cccs1)C1CCN(C(=O)c2ncn3c2COC(c2ccc(F)cc2)C3)CC1 (stereo not given)	.	.	.	.	.
Cc1ccc(CNC(=O)C2CCCN(C3CCN(C(=O)C4CC4)CC3)C2)cc1F (stereo not given)	.	.	.	.	.
Cc1cn2nc(C(=O)Nc3ccc(Cl)cc3)cc2c(N(C)Cc2ccccc2)n1	.	.	.	.	.
O=C(NCc1ccccc1)N1CCOC(CN(CC2CC2)C(=O)c2cccc(F)c2)C1 (stereo not given)	.	?	.	.	.
Cc1ccc(C(=O)N2CCC3(CC2)CC(=O)c2ccc(Cl)cc2O3)cc1	35µM	?	.	.	?
O=C(NC1CCCCC1)c1cn2cc(-c3ccccc3)sc2n1	?	63.1µM	.	/	/
Cn1cc(-c2ccc3c(n2)CN(Cc2ccc(C(F)(F)F)cc2)C(=O)CO3)cn1	32µM	?	.	.	.
Cc1cccc(-c2noc([C@@H]3Cc4nc[nH]c4CN3C(=O)c3ccc(F)cc3)n2)c1	?	?	.	.	.
CN1C(=O)COC[C@@H]1[C@H](O)c1ccc(NC(=O)c2ccc3c(c2)OCO3)cc1	.	.	.	?	.
FC(F)(F)c1ccc(CN2CC(N3CCc4ccccc43)C2)cc1	?	.	.	/	/
N#Cc1ccc(CN2CCC(N3CCOCC3=O)CC2)cc1	.	.	.	/	/
O=S(=O)(N[C@H]1[C@H](O)[C@H](O)C[C@@H]1c1ccc(C(F)(F)F)cc1)c1ccc(F)cc1	?	71µM	.	.	.
Cc1noc(C)c1[S+](=O)([O-])NC1CCN(C(=O)c2ccc(-c3cccs3)cc2)CC1	?	?	.	/	/
CCOc1ccc(NC(=O)c2cc3c(N4CCSCC4)nc(C)cn3n2)cc1	.	.	.	.	.
COc1cccc(C(=O)N2CCc3[nH]nc(C(=O)NCCCc4ccccc4)c3C2)c1	32µM	?	.	.	.
Cc1ccc(C(=O)NC2CCN(Cc3cccc(-c4cccs4)c3)CC2)cc1	.	?	.	/	/
CCc1ccccc1NC(=O)Nc1cccc(-c2ccc(N3CCOCC3)nn2)c1	?	?	.	1µM	.
Cc1cccc(NC(=O)Nc2ccc(C)n(CC(=O)O)c2=O)c1	.	.	.	16µM	.
SMILES	3T3 cytotox	HEK cytotox	GPT2 inh	FLuc inh	NPR1 antag
CC(C)C[C@@H]1N[C@H](C(=O)NCc2cccs2)Cc2cn(CC3CC3)c3cccc1c23	70.8µM	63.1µM	.	.	.
COC(=O)[C@@H]1Cc2c([nH]c3ccccc23)[C@@H]2C[C@@H](NCCNC(C)=O)C[C@@H](c3cccc(Cl)c3)N12	28µM	32µM	.	.	.
Cc1ccc(S(=O)(=O)N2CC[C@H](c3nc4ccccc4[nH]3)C2)cc1	89µM	?	.	.	.
CCc1cccc(OCC(=O)c2ccc3c(c2)N(CC(=O)N(C)Cc2ccccc2)C(=O)CO3)c1	?	?	.	.	13µM
COCCNC(=O)c1ccc2c(c1)N(C)C(CC(=O)NCc1ccon1)CO2 (stereo not given)	.	.	.	.	.
O=C(Nc1ccccc1)N1CC(Oc2cccc(-c3nc(-c4ccccc4)no3)c2)C1	?	?	.	?	.
COc1cccc(NC(=O)[C@@H]2C[C@H](c3ccc(F)cc3)N(Cc3csc(C)n3)C2)c1	?	63µM	.	.	.
COc1ncc(-c2cccc(COc3ccc4c(cnn4CC[S+](C)(=O)[O-])c3)c2)cn1	.	71µM	?	?	?
O=C(C1CCCC1)N1CC2(CCN(C3CCCCC3)C2)Cc2ccccc21 (stereo not given)	?	45µM	.	/	/
CC(=O)Nc1ccc(C(=O)NC[C@@H]2C=C(C)[C@H](Cc3nnc(-c4ccccc4F)o3)C[C@H]2C(C)C)cc1	?	28µM	.	.	.
Cc1cccc(S(=O)(=O)Nc2cccn3nc(C4CCC4)nc23)c1	45µM	?	.	.	.
CNC(=O)c1cc(C2CC2)nc2c1c(C1CCN(C(=O)Cc3ccccc3)CC1)nn2C	.	89µM	/	/	/
Cc1nn2c(c1-c1ccccc1C(C)C)N(C(=O)c1ccnn1C)CCC2	?	?	.	.	.
CC(C)C1=NOC2(CCN(C(=O)c3ccc4c(c3)OCO4)C2)C1 (stereo not given)	79µM	.	.	/	/
Cc1cc(C)cc(-c2ccc(CN)cc2)c1	?	28.2µM	.	/	/
COC(=O)N1CCC2(CC1)C(=NC1CCCCC1)NC(=O)N2c1cccnc1	.	.	.	.	.
COc1cc(-c2nccc3c(=O)cc(N(C)c4ccccc4)oc23)ccn1	10µM	?	.	.	.
O=C(NCC1CCCN(Cc2cccc(-c3ccco3)c2)C1)c1cccs1 (stereo not given)	.	.	.	.	.
CCN1CCN(C(=O)c2nc3sccn3c2-c2ccc(F)cc2)CC1	.	.	.	/	/
O=C(CN1C(=O)NC(c2ccccc2Cl)C2=C1COC2=O)NCCc1ccc(Cl)cc1 (stereo not given)	?	?	.	.	.
Cc1nc2c(s1)C[C@]1(C)CCC([C@H](C)C(=O)N3CCOCC3)[C@H](O)[C@H]1[C@@H]2C (stereo not given in full)	.	.	.	.	.
